Only some compounds are listed: those with a hit (about 11% of all), similar ones and a draw of the others.
NPR1 antag – antagonists of human natriuretic peptide receptor Npr1 | HEK293 hNpr1 GloSensor cGMP, ANP-stimulated luminescence | 76,000 compounds, 1.6% hits | P16066 | Potency, µM (series often up to 46.3 µM), actives largely listed as inhibitors; calls by dose curve; further: nearly all actives have a fitted effect of over 60% in size
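Compound pre-incubated 30 min at room temperature on GloSensor-loaded HEK293 cells stably carrying hNpr1 and the pGS-40F cGMP biosensor. Stimulation uses hNppA at 0.1 nM final; luminescence is taken at baseline and 20 min post-agonist.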
HEK cytotox – cytotoxic compounds in HEK 293 cells. Potency, µM (highest dose often 115 µM), hits mostly inhibitors. HEK 293 viability, ATP luminescence (CellTiter-Glo), 48-72 h. 94,000 compounds, 6.6% hits; further: nearly all actives have a fitted effect of over 60% in size
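Read-out: CellTiter-Glo ATP luminescence. Cells: HEK 293, 250 cells/well. Exposure: 48 or 72 hr, 37 degree Celsius.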
3T3 cytotox – kills NIH 3T3 cells; Potency, µM (highest dose often 96.7 µM), most hits filed as inhibitors; NIH 3T3 viability, CellTiter-Glo ATP luminescence, 48-72 h; 94,000 compounds, 4.3% hits; AID 1345082; further: nearly all actives have a fitted effect of over 55% in size
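Cytotoxicity is measured as loss of cellular ATP: NIH 3T3 cells (400/well) are exposed to compound for 48 or 72 hr at 37 °C, then CellTiter-Glo luminescence is imaged after 10 min at room temperature.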
FLuc inh-1 – blocks purified firefly luciferase enzyme activity; P08659; purified P. pyralis luciferase, luminescence, biochemical; Potency, µM (top dose mostly 115 µM), actives largely listed as inhibitors; 76,000 compounds, 2.5% hits; AID 1347043; further: nearly all actives have a fitted effect of over 65% in size
Target sequence (P08659 whole entry, looked up): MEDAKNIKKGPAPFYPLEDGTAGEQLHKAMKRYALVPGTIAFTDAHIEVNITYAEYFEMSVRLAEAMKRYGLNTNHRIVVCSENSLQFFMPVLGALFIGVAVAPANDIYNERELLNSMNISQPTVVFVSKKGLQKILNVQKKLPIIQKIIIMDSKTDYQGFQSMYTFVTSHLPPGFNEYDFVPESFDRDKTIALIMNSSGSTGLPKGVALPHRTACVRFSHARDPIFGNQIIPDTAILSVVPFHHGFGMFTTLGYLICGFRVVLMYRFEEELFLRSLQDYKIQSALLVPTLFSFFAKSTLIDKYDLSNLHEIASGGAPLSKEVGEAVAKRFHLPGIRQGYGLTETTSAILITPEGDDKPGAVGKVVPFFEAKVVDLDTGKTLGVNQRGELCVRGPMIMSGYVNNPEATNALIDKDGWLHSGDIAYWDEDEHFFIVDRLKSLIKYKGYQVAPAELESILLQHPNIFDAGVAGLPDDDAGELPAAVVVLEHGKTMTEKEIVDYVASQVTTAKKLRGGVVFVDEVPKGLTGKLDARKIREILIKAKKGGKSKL
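Biochemical qHTS: compound (6-point titration) added to 10uM D-luciferin plus 10uM ATP in Tris acetate pH 7.5 buffer with Mg, Tween-20 and BSA, then purified enzyme at 10nM; light output imaged.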
FLuc SDR -ATP – stabilizes firefly luciferase without ATP; 1,300 compounds, 7.8% hits; shares compounds with FLuc inh-1; Purified FLuc-C-HiBiT, Nano-Glo HiBiT luminescence, no ATP; Potency, µM (highest dose often 32.7 µM), hits mostly activators; AID 1963318; further: nearly all actives have a fitted effect of over 55% in size
FLuc SDR ATP – firefly luciferase binding stabilization, ATP added; shares compounds with FLuc inh-1; purified FLuc-C-HiBiT + ATP, HiBiT complementation luminescence; Potency, µM (series often up to 32.7 µM), most hits filed as activators; 1,300 compounds, 8.7% hits;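 further: signal reports ligand binding via conformational change of the enzyme rather than luciferase catalysis; nearly all actives have a fitted effect of over 55% in size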
FLuc inh-2 – inhibitors of firefly luciferase enzymatic activity; 1,300 compounds, 42% hits; shares compounds with FLuc inh-1; AID 1963320; purified FLuc-C-HiBiT enzyme, luciferin luminescence; Potency, µM (highest dose often 32.7 µM), hits mostly inhibitors; further: nearly all actives have a fitted effect of over 70% in size
Each line names hits and unclear results; the compound was inactive in the other large screens (follow-up assays come after a bar, where shown). Unless noted, the call rests on the fitted dose curve; in most records, active means well fitted curve in the direction sought with a large enough effect; inconclusive means small, poorly fitted or top-dose-only effect, or another doubt; inactive means no such curve, though single readings can be large; an effect the other way counts as inactive or inconclusive.

COc1ccc(CC(=O)NCCNC(=O)c2ccc(-c3cncnc3)cc2)cc1	none (no result: NPR1 antag, FLuc inh-1)
CN(C)c1ccc(C(=O)N2CCC(n3cc(-c4nc(C5CC5)no4)nn3)C2)cc1 (centres undefined)	HEK cytotox inconclusive
CCn1cc(CN2CCC(N3C(=O)C4(CCCCC4)C3c3ccccc3)CC2)cn1 (centres undefined)	HEK cytotox inconclusive
O=C1CCc2cc(NC(=O)c3n[nH]c4ccccc34)ccc2N1	HEK cytotox inconclusive, 3T3 cytotox inconclusive, FLuc inh-1 2.8µM | FLuc SDR -ATP inconclusive | FLuc SDR ATP inconclusive | FLuc inh-2 3.1µM
CCn1cnnc1-c1nn(C)c2c1CN(C(=O)C(C)c1ccccc1)CC2 (centres undefined)	none
CC(=O)NC1(C)CCCN(Cc2cccc(-c3ccc4c(ccn4C)c3)c2)C1 (centres undefined)	NPR1 antag inconclusive, HEK cytotox 56µM, 3T3 cytotox 79µM, FLuc inh-1 inconclusive
C[C@]1(CO)[C@H]2Cc3sc(NC(=O)c4c(F)cccc4F)nc3[C@@H](CC(=O)NCc3ccccc3)[C@]2(C)CC[C@H]1O	HEK cytotox inconclusive, 3T3 cytotox inconclusive
O=C(Cc1ccccn1)NC1CCN(c2ccc3nnc(C4CC4)n3n2)CC1	none (no result: NPR1 antag, FLuc inh-1)
Cn1c(C(=O)Nc2ccc3c(c2)OCO3)cc2c1CCN(Cc1cccc(F)c1)C2	HEK cytotox inconclusive, 3T3 cytotox inconclusive, FLuc inh-1 10µM | FLuc SDR -ATP inactive | FLuc SDR ATP inactive | FLuc inh-2 inactive
c1ccc(COc2cccc(-c3nc4ccccc4s3)c2)cc1	none (no result: NPR1 antag, HEK cytotox, 3T3 cytotox, FLuc inh-1) | FLuc SDR -ATP inactive | FLuc SDR ATP inactive | FLuc inh-2 5µM
O=C(Nc1cccc(Cl)c1)C1CCc2sc(C(=O)N3CCCC3)cc2C1 (centres undefined)	NPR1 antag inconclusive, HEK cytotox 39.8µM, 3T3 cytotox 28.2µM
COc1ccc(-c2cc3nc4c(c(=O)n3[nH]2)CN(C(=O)CCc2ccccc2)CC4)cc1	none
Cn1ccnc1CN1C(=O)CO[C@H](c2ccc(NC(=O)Nc3ccccc3)cc2)[C@H]1CO	FLuc inh-1 10µM | FLuc SDR -ATP inactive | FLuc SDR ATP inactive | FLuc inh-2 inconclusive
CN1Cc2ccc(NCc3ccccc3)nc2C(C)(C(=O)NCc2cccs2)C1 (centres undefined)	HEK cytotox inconclusive, 3T3 cytotox 79µM
COc1cccc(Nc2ncc(-c3ccc(OC)nc3)c3c2OCC3)c1	HEK cytotox inconclusive, 3T3 cytotox inconclusive, FLuc inh-1 5.6µM | FLuc SDR -ATP inactive | FLuc SDR ATP inactive | FLuc inh-2 inconclusive
COc1ccc(-c2noc([C@@H]3CCCN3C(=O)c3ccc(F)c(Cl)c3)n2)cc1OC	HEK cytotox 39.8µM, 3T3 cytotox inconclusive
O=C([C@H]1CCCN1C(=O)Cc1cccc(Cl)c1)N1CCCC(c2nc3ccncc3[nH]2)C1 (some centres undefined)	none (no result: NPR1 antag, FLuc inh-1)
O=C(Nc1cc(F)ccc1F)N1CCCC(Cn2c(C3CC3)nc3cccnc32)C1 (centres undefined)	3T3 cytotox inconclusive
CC(=O)N1CCC(c2nnc3n2C(C(=O)N2CCCCC2)CC3)CC1 (centres undefined)	none (no result: NPR1 antag, FLuc inh-1)
CN(c1ccccc1)c1ccc2ncn(C3CC3)c(=O)c2n1	NPR1 antag 16µM, HEK cytotox inconclusive, 3T3 cytotox inconclusive, FLuc inh-1 1.3µM | FLuc SDR -ATP 18µM | FLuc SDR ATP 7.2µM | FLuc inh-2 5.7µM
CN1c2cc(C(=O)N3CCN(c4ccccc4F)CC3)ccc2C(=O)N2CCCC21 (centres undefined)	none
CCn1cc(-c2ccc(F)cc2)cc1C(=O)O	none | FLuc SDR -ATP inactive | FLuc SDR ATP inactive | FLuc inh-2 inactive
